# Article PMC7862700, “An all-to-all approach to the identification of sequence-specific readers for epigenetic DNA modifications on cytosine”
# Columns and labels:
# Assay in all cases: DAPPL (digital affinity profiling via proximity ligation, sequencing); 10 mM Tris-HCl pH 7.5, 50 mM NaCl, 1 mM DTT, 4% glycerol, room temperature, 30 min; GST-TFs on glutathione beads, 16-mer random dsDNA library, 0.1% formaldehyde crosslink after washing; high values mean tight binding
# Details in all cases: protein: recombinant; tags: N-terminal GST; dsDNA, one strand shown
# [1] = molecular target: T1, FLI1 (Homo sapiens, UniProt Q01543 1-452)
# T1 sequence: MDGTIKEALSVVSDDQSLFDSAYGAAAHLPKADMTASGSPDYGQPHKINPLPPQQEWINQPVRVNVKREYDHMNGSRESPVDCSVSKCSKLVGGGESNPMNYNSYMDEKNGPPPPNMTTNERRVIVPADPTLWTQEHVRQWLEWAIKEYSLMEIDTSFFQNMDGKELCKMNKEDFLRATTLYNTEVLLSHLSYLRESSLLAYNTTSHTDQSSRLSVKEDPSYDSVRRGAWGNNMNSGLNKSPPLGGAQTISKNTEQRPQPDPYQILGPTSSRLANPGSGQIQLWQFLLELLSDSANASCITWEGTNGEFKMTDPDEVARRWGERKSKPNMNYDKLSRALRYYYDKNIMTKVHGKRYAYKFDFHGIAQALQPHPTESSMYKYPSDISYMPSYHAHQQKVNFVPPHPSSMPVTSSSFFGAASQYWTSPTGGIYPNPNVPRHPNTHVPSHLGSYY
# How it was run: (§1)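 Human transcription factors carrying a GST fusion were produced in yeast, bound to glutathione beads, tagged with DNA barcodes and pooled together with a tag-only sample. Each pool was held with 200 nmole of a random double-stranded 16-mer DNA library in Tris/NaCl/DTT/glycerol buffer for 30 min at room temperature, then washed, crosslinked in 0.1% formaldehyde, proximity-ligated with BsaI/T4 ligase (1 h, 37 °C), PCR-amplified and sequenced on an Illumina NextSeq500. Binding signal is the read frequency of each hexamer for a given factor divided by its frequency in the tag-only sample.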
# [2] = molecular target: T2, ELK1 (Homo sapiens, UniProt P19419 1-428)
# T2 sequence: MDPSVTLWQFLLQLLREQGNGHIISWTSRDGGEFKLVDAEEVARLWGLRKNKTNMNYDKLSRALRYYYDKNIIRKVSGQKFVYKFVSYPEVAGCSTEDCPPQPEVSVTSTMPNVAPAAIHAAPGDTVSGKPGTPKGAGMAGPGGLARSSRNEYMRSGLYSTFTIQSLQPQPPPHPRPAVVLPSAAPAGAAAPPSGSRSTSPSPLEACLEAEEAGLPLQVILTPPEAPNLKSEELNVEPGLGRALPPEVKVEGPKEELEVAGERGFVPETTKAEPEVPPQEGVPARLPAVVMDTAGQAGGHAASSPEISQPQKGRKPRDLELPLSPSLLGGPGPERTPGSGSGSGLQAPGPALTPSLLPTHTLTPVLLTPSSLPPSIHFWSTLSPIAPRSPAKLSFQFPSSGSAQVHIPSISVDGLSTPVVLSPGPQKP
# How it was run: as §1
# [3] = molecular target: T3, GABPA (Homo sapiens, UniProt Q06546 1-454)
# T3 sequence: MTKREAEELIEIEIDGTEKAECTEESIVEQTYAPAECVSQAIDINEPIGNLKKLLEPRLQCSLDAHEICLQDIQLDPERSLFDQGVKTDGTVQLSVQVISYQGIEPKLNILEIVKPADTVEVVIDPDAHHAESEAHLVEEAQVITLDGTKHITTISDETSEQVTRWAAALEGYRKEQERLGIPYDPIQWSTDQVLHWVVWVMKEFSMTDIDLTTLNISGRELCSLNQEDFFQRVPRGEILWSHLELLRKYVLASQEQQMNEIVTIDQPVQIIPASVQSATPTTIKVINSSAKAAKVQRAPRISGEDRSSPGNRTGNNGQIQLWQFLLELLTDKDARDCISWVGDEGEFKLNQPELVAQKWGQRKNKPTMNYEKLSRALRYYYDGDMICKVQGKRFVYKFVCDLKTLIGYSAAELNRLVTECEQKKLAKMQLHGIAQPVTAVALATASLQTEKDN
# How it was run: as §1
# [4] = molecular target: ELF1 (Homo sapiens, UniProt P32519 1-619)
# How it was run: as §1
# [5] = molecular target: T4, EHF (Homo sapiens, UniProt Q9NZC4 1-300)
# T4 sequence: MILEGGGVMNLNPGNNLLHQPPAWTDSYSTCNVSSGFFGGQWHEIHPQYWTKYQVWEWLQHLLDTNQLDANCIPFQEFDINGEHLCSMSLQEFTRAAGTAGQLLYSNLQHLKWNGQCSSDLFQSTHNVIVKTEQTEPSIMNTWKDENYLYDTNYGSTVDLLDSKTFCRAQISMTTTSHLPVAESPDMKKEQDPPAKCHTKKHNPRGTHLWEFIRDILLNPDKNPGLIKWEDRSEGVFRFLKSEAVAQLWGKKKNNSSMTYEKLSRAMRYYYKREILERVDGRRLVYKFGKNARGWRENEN
# How it was run: as §1
# [6] = molecular target: SPI1 (Homo sapiens, UniProt P17947 1-270)
# How it was run: as §1
# [7] = molecular target: SPIB (Homo sapiens, UniProt Q01892 1-262)
# How it was run: as §1
# [8] = molecular target: T5, ELK3 (Homo sapiens, UniProt P41970 1-407)
# T5 sequence: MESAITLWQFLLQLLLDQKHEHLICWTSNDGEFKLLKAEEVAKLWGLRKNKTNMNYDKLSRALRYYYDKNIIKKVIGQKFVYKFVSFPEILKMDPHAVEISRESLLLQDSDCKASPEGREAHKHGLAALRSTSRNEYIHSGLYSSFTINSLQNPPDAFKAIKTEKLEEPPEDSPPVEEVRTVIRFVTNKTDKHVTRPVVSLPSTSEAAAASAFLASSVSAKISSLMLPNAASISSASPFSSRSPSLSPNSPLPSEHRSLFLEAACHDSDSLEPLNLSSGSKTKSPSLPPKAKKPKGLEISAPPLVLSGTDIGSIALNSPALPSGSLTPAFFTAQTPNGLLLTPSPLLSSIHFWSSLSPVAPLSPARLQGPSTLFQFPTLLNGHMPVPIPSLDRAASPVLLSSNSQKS
# How it was run: as §1
# [9] = molecular target: T6, FEV (Homo sapiens, UniProt Q99581 1-238)
# T6 sequence: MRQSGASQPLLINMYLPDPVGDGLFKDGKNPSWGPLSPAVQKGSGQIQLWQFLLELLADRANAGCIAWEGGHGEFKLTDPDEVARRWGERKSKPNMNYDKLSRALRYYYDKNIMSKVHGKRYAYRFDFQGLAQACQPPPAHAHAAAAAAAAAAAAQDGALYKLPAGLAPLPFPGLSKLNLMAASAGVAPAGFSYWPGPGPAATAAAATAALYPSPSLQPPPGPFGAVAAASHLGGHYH
# How it was run: as §1
# [10] = molecular target: ETV5 (Homo sapiens, UniProt P41161 1-510)
# How it was run: as §1
# [11] = molecular target: ELF4 (Homo sapiens, UniProt Q99607 1-663)
# How it was run: as §1
# [12] = molecular target: ETV1 (Homo sapiens, UniProt P50549 1-477)
# How it was run: as §1
# [13] = molecular target: T7, ERF (Homo sapiens, UniProt P50548 1-548)
# T7 sequence: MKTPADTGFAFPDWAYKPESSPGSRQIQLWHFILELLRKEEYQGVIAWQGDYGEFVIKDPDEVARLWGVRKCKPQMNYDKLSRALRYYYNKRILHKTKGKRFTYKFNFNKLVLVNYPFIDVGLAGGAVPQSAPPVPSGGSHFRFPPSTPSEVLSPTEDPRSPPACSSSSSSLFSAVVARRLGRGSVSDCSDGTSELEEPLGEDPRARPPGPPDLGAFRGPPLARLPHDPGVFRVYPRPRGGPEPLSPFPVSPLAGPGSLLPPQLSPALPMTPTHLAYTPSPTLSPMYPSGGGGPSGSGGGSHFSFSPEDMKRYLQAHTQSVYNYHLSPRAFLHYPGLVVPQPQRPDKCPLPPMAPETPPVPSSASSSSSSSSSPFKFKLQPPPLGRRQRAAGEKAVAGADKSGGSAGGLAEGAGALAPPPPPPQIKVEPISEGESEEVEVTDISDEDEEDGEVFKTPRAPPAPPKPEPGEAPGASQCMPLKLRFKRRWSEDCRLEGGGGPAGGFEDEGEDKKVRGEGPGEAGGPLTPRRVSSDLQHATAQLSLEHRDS
# How it was run: as §1
# [14] = molecular target: T8, ETV3L (Homo sapiens, UniProt Q6ZN32 1-361)
# T8 sequence: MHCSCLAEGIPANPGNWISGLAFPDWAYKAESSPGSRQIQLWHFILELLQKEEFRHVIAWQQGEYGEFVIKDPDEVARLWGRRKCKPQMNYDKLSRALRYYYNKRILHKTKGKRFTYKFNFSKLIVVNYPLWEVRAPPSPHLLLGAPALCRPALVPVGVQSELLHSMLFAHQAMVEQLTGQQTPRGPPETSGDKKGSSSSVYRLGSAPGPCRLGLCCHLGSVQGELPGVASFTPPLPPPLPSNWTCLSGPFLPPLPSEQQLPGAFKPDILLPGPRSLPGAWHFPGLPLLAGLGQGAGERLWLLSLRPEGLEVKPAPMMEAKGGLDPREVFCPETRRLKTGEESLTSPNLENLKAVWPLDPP
# How it was run: as §1
# [15] = molecular target: T9, ETS2 (Homo sapiens, UniProt P15036 1-469)
# T9 sequence: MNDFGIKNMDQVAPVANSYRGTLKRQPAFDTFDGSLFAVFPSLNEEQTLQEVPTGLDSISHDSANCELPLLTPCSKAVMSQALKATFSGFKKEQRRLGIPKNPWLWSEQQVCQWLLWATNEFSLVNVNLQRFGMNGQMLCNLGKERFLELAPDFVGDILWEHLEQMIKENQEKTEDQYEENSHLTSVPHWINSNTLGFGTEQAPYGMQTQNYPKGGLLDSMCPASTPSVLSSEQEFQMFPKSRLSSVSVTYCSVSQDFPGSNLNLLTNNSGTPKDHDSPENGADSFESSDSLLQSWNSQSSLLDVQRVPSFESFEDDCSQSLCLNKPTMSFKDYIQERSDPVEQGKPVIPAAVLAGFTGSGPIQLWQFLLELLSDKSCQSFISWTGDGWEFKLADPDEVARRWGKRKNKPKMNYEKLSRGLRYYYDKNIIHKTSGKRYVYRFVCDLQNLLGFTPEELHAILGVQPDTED
# How it was run: as §1
# [16] = molecular target: T10, SPDEF (Homo sapiens, UniProt O95238 1-335)
# T10 sequence: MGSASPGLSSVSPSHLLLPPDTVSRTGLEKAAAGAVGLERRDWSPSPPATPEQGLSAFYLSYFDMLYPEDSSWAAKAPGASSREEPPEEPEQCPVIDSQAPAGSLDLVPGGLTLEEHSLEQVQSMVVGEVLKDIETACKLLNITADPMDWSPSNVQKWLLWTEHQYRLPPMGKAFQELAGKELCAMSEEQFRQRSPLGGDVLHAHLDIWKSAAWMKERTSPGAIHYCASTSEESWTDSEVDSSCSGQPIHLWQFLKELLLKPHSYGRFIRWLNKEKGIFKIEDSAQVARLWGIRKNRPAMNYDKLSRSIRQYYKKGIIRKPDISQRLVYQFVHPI
# How it was run: as §1
# [17] = molecular target: T11, ETV3 (Homo sapiens, UniProt P41162-2 1-143)
# T11 sequence: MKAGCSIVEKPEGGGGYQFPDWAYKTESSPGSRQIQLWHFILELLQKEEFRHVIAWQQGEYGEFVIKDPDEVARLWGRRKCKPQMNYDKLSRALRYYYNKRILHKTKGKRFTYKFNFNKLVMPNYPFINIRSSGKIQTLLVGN
# How it was run: as §1
# [18] = molecular target: ETV6 (Homo sapiens, UniProt P41212 1-452)
# How it was run: as §1
# Chain of ELF4 (Q99607 whole entry): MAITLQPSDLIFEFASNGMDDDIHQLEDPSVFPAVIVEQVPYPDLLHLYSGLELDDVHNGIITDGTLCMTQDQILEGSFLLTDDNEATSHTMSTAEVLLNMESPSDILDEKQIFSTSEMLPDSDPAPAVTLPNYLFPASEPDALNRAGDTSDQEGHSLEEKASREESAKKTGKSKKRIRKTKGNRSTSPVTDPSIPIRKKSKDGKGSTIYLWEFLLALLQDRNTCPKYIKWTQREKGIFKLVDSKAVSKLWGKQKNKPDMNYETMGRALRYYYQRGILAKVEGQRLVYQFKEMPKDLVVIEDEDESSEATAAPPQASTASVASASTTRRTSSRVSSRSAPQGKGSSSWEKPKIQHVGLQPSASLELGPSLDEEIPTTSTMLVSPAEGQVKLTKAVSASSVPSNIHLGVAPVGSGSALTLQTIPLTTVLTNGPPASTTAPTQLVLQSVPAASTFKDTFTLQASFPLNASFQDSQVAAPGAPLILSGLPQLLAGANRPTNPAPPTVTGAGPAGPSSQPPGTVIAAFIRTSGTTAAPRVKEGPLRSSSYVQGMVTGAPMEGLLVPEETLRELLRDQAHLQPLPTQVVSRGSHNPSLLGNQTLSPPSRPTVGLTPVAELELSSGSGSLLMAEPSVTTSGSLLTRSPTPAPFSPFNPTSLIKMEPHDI
# Chain of SPIB (Q01892 whole entry): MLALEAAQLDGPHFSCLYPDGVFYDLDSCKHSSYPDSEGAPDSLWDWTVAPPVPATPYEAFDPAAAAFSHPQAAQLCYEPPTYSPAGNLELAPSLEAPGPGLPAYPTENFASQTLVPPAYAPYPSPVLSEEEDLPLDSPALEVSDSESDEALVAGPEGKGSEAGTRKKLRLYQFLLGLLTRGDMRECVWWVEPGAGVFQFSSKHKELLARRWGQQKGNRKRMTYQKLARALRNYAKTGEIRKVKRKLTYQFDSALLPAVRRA
# Chain of ETV6 (P41212 whole entry): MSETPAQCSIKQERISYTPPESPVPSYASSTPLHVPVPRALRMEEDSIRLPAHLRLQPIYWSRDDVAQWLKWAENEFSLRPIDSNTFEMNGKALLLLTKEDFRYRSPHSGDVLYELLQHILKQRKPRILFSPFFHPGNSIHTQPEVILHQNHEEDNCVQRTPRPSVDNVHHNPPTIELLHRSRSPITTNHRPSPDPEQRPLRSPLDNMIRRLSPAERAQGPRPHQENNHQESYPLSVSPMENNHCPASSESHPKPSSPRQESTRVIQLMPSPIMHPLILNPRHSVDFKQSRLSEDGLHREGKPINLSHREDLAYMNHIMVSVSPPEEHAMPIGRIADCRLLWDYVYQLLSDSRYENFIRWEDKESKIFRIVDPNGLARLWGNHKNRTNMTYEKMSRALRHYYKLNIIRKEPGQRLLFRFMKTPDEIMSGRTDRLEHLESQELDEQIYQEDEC
# Chain of ELF1 (P32519 whole entry): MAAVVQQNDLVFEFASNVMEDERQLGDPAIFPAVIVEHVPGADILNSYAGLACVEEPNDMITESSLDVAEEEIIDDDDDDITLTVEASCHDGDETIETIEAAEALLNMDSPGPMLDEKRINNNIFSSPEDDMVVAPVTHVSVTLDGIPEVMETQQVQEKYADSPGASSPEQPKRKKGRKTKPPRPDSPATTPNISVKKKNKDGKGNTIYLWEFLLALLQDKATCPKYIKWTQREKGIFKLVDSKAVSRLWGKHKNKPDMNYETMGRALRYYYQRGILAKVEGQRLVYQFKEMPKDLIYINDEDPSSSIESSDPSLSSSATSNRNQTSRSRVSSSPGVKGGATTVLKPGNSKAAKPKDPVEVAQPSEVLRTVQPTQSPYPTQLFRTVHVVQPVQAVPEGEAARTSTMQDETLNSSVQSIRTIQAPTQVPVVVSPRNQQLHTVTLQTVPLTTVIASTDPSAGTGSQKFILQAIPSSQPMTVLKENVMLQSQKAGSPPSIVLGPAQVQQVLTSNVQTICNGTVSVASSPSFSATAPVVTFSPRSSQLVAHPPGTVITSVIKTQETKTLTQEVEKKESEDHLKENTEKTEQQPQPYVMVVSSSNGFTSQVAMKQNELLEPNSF
# Chain of ETV5 (P41161 whole entry): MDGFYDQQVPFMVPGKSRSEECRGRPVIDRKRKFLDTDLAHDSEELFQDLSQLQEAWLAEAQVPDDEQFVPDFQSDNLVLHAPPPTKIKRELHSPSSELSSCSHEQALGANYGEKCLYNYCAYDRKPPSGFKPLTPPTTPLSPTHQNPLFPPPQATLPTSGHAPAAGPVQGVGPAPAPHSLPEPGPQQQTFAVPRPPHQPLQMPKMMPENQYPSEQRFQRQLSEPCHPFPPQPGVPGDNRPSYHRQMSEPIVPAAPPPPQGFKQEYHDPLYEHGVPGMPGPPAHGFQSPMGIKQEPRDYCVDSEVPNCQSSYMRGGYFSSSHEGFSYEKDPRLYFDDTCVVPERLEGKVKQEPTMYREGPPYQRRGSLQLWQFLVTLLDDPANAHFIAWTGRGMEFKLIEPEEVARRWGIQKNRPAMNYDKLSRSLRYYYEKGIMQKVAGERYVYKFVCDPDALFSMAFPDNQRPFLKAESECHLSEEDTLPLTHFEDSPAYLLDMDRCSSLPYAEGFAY
# Chain of ETV1 (P50549 whole entry): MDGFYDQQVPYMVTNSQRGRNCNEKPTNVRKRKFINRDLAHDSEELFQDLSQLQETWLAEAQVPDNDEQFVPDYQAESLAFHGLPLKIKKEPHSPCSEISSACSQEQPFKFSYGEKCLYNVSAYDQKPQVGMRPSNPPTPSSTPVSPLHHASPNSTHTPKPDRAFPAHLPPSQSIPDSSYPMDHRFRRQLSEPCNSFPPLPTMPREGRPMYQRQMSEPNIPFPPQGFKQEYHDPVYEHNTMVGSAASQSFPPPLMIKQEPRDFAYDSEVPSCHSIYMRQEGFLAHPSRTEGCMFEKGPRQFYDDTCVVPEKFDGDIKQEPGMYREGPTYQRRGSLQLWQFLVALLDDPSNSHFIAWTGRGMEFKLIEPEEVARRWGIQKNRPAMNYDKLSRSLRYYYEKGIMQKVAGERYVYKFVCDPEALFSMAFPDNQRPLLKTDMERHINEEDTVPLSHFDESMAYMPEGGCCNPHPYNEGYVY
sequence,measurement,setting,value
TTGTCA,binding signal,[1],"1.1 fold enrichment (6-mer frequency, TF over GST control)"
same,binding signal,[2],"1.04 fold enrichment (6-mer frequency, TF over GST control)"
same,binding signal,[3],"1.08 fold enrichment (6-mer frequency, TF over GST control)"
same,binding signal,[4],"1.13 fold enrichment (6-mer frequency, TF over GST control)"
same,binding signal,[5],"1.11 fold enrichment (6-mer frequency, TF over GST control)"
same,binding signal,[6],"1.16 fold enrichment (6-mer frequency, TF over GST control)"
same,binding signal,[7],"1.21 fold enrichment (6-mer frequency, TF over GST control)"
same,binding signal,[8],"1.13 fold enrichment (6-mer frequency, TF over GST control)"
same,binding signal,[9],"1.06 fold enrichment (6-mer frequency, TF over GST control)"
same,binding signal,[10],"1.05 fold enrichment (6-mer frequency, TF over GST control)"
same,binding signal,[11],"1.14 fold enrichment (6-mer frequency, TF over GST control)"
same,binding signal,[12],"1.15 fold enrichment (6-mer frequency, TF over GST control)"
same,binding signal,[13],"1.3 fold enrichment (6-mer frequency, TF over GST control)"
same,binding signal,[14],"1.17 fold enrichment (6-mer frequency, TF over GST control)"
same,binding signal,[15],"1.11 fold enrichment (6-mer frequency, TF over GST control)"
same,binding signal,[16],"1.06 fold enrichment (6-mer frequency, TF over GST control)"
same,binding signal,[17],"1.16 fold enrichment (6-mer frequency, TF over GST control)"
same,binding signal,[18],"1.07 fold enrichment (6-mer frequency, TF over GST control)"
